# JMJD2A Tudor – blocks the human JMJD2A Tudor domain. AID 504339. AlphaScreen JMJD2A-Tudor / H3K4me3 peptide binding. Potency, µM (series often up to 114 µM), most hits filed as inhibitors. hit rate 4.4% among 390,000; further: nearly all actives have a fitted effect of over 50% in size
# G9a inh – G9a (human) methyltransferase inhibition. G9a H3K9 monomethylation, AlphaScreen, 2 h. AID 504332. Q96KQ7. Potency, µM (highest dose often 102 µM), most hits filed as inhibitors. hit rate 8.8% among 350,000; further: nearly all actives have a fitted effect of over 75% in size
#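 Chemiluminescent proximity detection of H3K9 monomethylation, read after 10 min bead incubation in the dark. Reaction: 20 nM G9a, 500 nM biotin-H3K9 peptide, 20 uM SAM cofactor, 2 h, room temperature, following 15 min enzyme-compound preincubation.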
# Six1-Eya2 blk – blocks human Six1 binding to Eya2 | Q15475+O00167 | AlphaScreen GST-Six1/His-Eya2 binding, biochemical; active compounds read low | activity change, % (concentration not given with the values) | hit rate 0.56% among 360,000; in the data active means activity change below about -65%; inconclusive means mostly about -30% to -63%
#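 Compounds are tested against tagged Six1 and Eya2 proteins bridged by glutathione donor and nickel acceptor beads; after a one-hour incubation at 37 °C without light, AlphaScreen emission is recorded.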
# CtBP-E1A blk – blocks the CtBP interaction with E1A; AlphaScreen GST-E1A/His-CtBP binding, 1536-well; active compounds read low; activity change, % (no concentration beside the values); hit rate 0.49% among 340,000; in the data active means activity change below about -65%; inconclusive means mostly about -30% to -63%
#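 AlphaScreen with 125 nM GST-E1A and 125 nM His-CtBP (5X stocks) in Tris pH 8.0, 300 mM NaCl, BSA, Tween 20, TCEP. Compounds preincubated 2 h at 37 deg C, then glutathione donor/nickel acceptor beads added for 1 h at 37 deg C in dark.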
# HP1b binding inh – blocks HP1-beta chromodomain binding to methylated histone tails; P83916; AlphaScreen HP1-beta / biotin-H3K9me3 peptide binding; Potency, µM (top dose mostly 114 µM), hits mostly inhibitors; hit rate 0.56% among 390,000; further: nearly all actives have a fitted effect of over 70% in size
#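 Compound inhibition of the preformed complex between 50 nM HP1-beta and 50 nM biotinylated H3K9me3 peptide was read by AlphaScreen. Buffer was PBS pH 7.4 with 0.01% Tween-20. Incubations ran 30 min at room temperature, with 10 ug/mL donor/acceptor beads.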
# BAZ2B block – BAZ2B (human) inhibition; AID 504333; hit rate 4.4% among 360,000; Potency, µM (titrated, usually from 114 µM), actives largely listed as inhibitors; AlphaScreen BAZ2B-H3K14Ac peptide displacement; further: nearly all actives have a fitted effect of over 60% in size
#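 AlphaScreen displacement: compounds (up to 110uM) incubated 30 min at room temperature with a preformed 50 nM BAZ2B/50 nM biotinylated H3K14Ac peptide complex in PBS pH 7.4 with Tween-20. Donor and acceptor beads at 10 ug/mL final added, 20 min light-protected before reading.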
# Numbers stand for hits; – = inactive; ? = inconclusive; · = not tested or not shown; ! = a repeat was not active; [ ] = dose if it differs, or a comment. Compounds with a hit are over-represented: about 10% of the library has one in this group of screens. Unless noted, the call rests on the fitted dose curve; in most records, active means well fitted inhibition curve with a large enough effect; inconclusive means small, poorly fitted or top-dose-only effect; inactive means no such curve, though single readings can be large or run the other way.
SMILES,JMJD2A Tudor,G9a inh,Six1-Eya2 blk,CtBP-E1A blk,HP1b binding inh,BAZ2B block
Cc1cccn2cc(CSc3nnc(Nc4ccc(C(C)C)cc4)s3)nc12,–,39.8µM,–,–,–,–
CC1=Nc2cccc3cccc(c23)N1,?,25.1µM,–,?,?,–
COCCN(C(=O)CSc1nnc(-c2ccccc2OC)o1)c1c(N)n(CC(C)C)c(=O)[nH]c1=O,–,–[0.501 µM],–,–,–,–
NC(c1csc(Nc2ccc(C(=O)NCCCO)cn2)n1)c1ccccc1Cl (stereo not given),·,·,?,-77,·,·
O=C(c1ccco1)N1N=C(c2cccs2)CC1c1ccco1 (stereo not given),–,·,–,–,–,–
CC(=O)Nc1ccc(NS(=O)(=O)c2ccc3ccccc3c2)cc1,28µM,–[12.7 µM],–,–,–,–
COC(=O)c1sccc1NC(=O)CN1CCN(c2ccc(F)cc2)CC1,?,45µM,–,–,–,?
O=C(O)c1cc(O)c2c(c1)[C@@H]([C@H]1c3cc(C(=O)O)cc(O)c3C(=O)c3c(O[C@@H]4O[C@H](CO)[C@@H](O)[C@H](O)[C@H]4O)cccc31)c1cccc(O[C@@H]3O[C@H](CO)[C@@H](O)[C@H](O)[C@H]3O)c1C2=O,0.89µM,·,?,–,1.3µM,·
Cc1ccccc1NC(=O)NC1(C(=O)NCc2ccco2)CCCCC1,–,–,–,–,–,–
Cc1nnc(SCC(=O)Nc2ccccc2C(=O)NC2CC2)s1,–,45µM,–,–,–,–
O=C(CNS(=O)(=O)c1ccc(F)c(Cl)c1)N1CCCC1,–,–[0.501 µM],–,–,–,–
CCC(C(=O)NCCc1ccc(OC)c(OC)c1)n1nc(C)c2sc3ccccc3c2c1=O (stereo not given),–,–,·,·,–,–
Cc1c(C(=O)OCC2CCCCC2)[nH]c2c1C(=O)CC(c1ccccc1Cl)C2 (stereo not given),–,–,·,·,–,–
C=CCn1cc(/C=N/Nc2nc3ccccc3[nH]2)c2ccccc21,40µM,50µM,–,?,?,40µM
O=C(O)/C=C/C(=O)Nc1ccc(-c2ccccc2)cc1,–,?,–,–,–,–
Cc1cccc(Cn2c(N3CCN(C)CC3)nc3c2c(=O)n(C)c(=O)n3C)c1,–,20µM,–,–,–,–
Cc1ccc(-c2nc3nc(C)cc(N4CCN(c5cccc(C)c5C)CC4)n3n2)cc1,–,–,·,·,–,–
COC(=O)[C@@]1(Cc2ccc(OC)cc2)[C@H]2c3cc(C(=O)N(C)C)n(CCSCCO)c3C[C@H]2CN1C(=O)c1ccccc1,–,56.2µM,–,–,–,?
CCCOC(=O)CSC1=C(C#N)C(c2ccccc2OCC)C(C#N)C(=O)N1 (stereo not given),–,?,–,–,?,50.1µM
CCOc1ccccc1N1CCN(Cc2ccc(OC)c(OC)c2OC)CC1,4µM,?,–,–,?,?
Cc1[nH]c2ccccc2c1SCCNC(=O)c1ccc(F)cc1,?,–,·,·,–,–
CCOc1cc(C2C3=C(CC(C)(C)CC3=O)N(CCOC)C3=C2C(=O)CC(C)(C)C3)ccc1OC,–,?,–,–,–,–
CCc1ccc(NC(=O)CSc2nc(-c3ccccc3)no2)cc1,–,–,·,·,–,–
O=C1/C(=C/c2ccccc2O)SC(=S)N1Cc1cccnc1,–,?,–,–,–,–
Cc1ccc(C)c(NC(=O)Cn2c(=O)n(CCC(C)C)c(=O)c3cccnc32)c1,–,–,·,·,–,–
SMILES,JMJD2A Tudor,G9a inh,Six1-Eya2 blk,CtBP-E1A blk,HP1b binding inh,BAZ2B block
Nc1[nH]c(=S)[nH]c(=O)c1-c1ccccc1,35.5µM,?,–,–,–,–
CCOC(=O)CSc1nnc(CSc2nc(C)cc(C)n2)n1Cc1ccco1,–,?,–,–,–,–
COC(=O)[C@@]1(Cc2ccc(F)cc2)[C@H]2c3cc(C(=O)N(C)C)n(CCF)c3C[C@H]2CN1C(=O)c1ccccc1,·,·,–,–,·,·
Cc1cc(N2CCN(C)CC2)ccc1NC(=O)c1c2c(nc3ccccc13)CCN(Cc1ccccc1)C2,?,35µM,–,–,–,?
Cc1ccc(S(=O)(=O)N2CCCC2C(=O)Nc2nc3ccccc3s2)cc1 (stereo not given),–,16µM,–,–,–,–
CCC(C)NC(=O)/C(=C/c1ccco1)c1ccccc1 (stereo not given),–,–[12.7 µM],–,–,–,–
CC1CN(S(=O)(=O)c2cccc(C(=O)OCC(=O)Nc3ccc4c(c3)OCO4)c2)CC(C)O1 (stereo not given),–,50.1µM,–,–,–,–
